# According to PubChem BioAssay (NCATS):
# Several values for one entry are separate records, joined by “and”; a condition that tells them apart may be missing. Identical values can stand only once. Inconclusive results are not listed. Where a call stands in place of a potency, no number is given. A structure can be active in one record and inactive in another. Activity calls are given as the source filed them. Unless noted, calls follow the shape of the dose curve; as a rule, active = well fitted curve in the direction sought with a large enough effect; inconclusive = small, poorly fitted or top-dose-only effect, or another doubt; inactive = no such curve, though single readings can be large; an effect the other way counts as inactive or inconclusive.
# Key:
# [1] = AP1 Signaling Pathway (AID 357; active = well fitted curve in either direction with a large enough effect, not every such curve was filed as active;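 also: ME-180 reporter cells stimulated with EGF at its EC50 level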); conditions: ME-180 AP-1-bla reporter, EGF-induced, beta-lactamase ratio, 5 h; at 38 µM (top of the series)
# Summary of the method: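 A ratiometric CCF4 readout (405 nm excitation; 460 and 530 nm emission) quantified AP-1-driven beta-lactamase in ME-180 cells after 5 h with compound and EC50 EGF; AC50 values were derived for activators and inhibitors.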
# [2] = molecular target: Cytochrome P450 1A2 (Homo sapiens) (UniProt P05177); assay: p450-cyp1a2 (AID 410; calls by dose curve; also: potency is read from the fitted curve at half-maximal effect); conditions: recombinant CYP1A2, luciferin-ME demethylation, luminescence; series mostly up to 57 µM
# Summary of the method: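 Luminescent demethylation readout: Luciferin-ME (100uM, equal to Km) turned over by 20nM CYP1A2 for 60 min at room temperature after NADPH regeneration addition, following 10 min compound preincubation. Normalization used 57 uM furafylline as full inhibition.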
# [3] = NFAT Signaling Pathway (AID 444; active = well fitted curve in either direction with a large enough effect, not every such curve was filed as active;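 also: carbachol stimulus at about its EC50 of 1 µM final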); conditions: Jurkat NFAT-bla M1, carbachol, beta-lactamase ratio, 5 h; at 38 µM (top of the series)
# Summary of the method: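 Read-out: CCF4 FRET ratio (460 nm/530 nm) after 1 h RT dye loading, used for %activity and AC50 from titration series. Cells: Jurkat NFAT-β-lactamase/M1 line, treated with compound plus 1 uM carbachol for 5 h, 37 °C.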
# [4] = Stat Signaling Pathway (AID 446; active = well fitted curve in either direction with a large enough effect, not every such curve was filed as active;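 also: ME-180 cervical cancer cells given 40 pM IL-6 alongside compound; SIE-controlled beta-lactamase reporter measured as 460/530 nm FRET emission ratio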); conditions: ME-180 (cervical carcinoma) SIE beta-lactamase reporter, IL-6 stimulated, 5 h; at 38 µM (top of the series)
# Summary of the method: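 Normalization used AC90 stimulation (300 pM IL-6) and AC90 inhibition (125 nM pan-JAK inhibitor at 40 pM IL-6). The underlying signal is SIE-driven beta-lactamase in ME-180 cells after 5 h IL-6 exposure with compound.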
# [5] = molecular target: Glucocorticoid receptor (Homo sapiens) (UniProt P04150); assay: GR-GFP Redistribution (AID 450;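 active = compounds whose dose series gives a full or clear partial fitted curve of increased nuclear translocation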; also: potency is read from the fitted curve at half-maximal effect); conditions: U2OS GR-GFP nuclear translocation, laser cytometry, 2 h
# [6] = molecular target: Glucocorticoid receptor (Homo sapiens) (UniProt P04150); assay: GR-EFC Redistribution (AID 451; calls by dose curve; also: potency is read from the fitted curve at half-maximal effect); conditions: CHO-K1 GR-EFC translocation, beta-gal luminescence, 2 h
# Summary of the method: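 Translocation of GR-ED fusion to nuclear EA restores b-gal, read by luminescence after 1 h room-temperature detection. Engineered CHO-K1 biosensor cells, 1,000/well, exposed 2 h at 37 C to titrations up to 46 uM final.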
# [7] = molecular target: Mitogen-activated protein kinase 10 (Mus musculus) (UniProt Q61831); assay: JNK3 AlphaScreen Assay (AID 530; active = well fitted curve in either direction with a large enough effect, not every such curve was filed as active;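 also: kinase came from lysate of stimulated human HepG2 cells; signal reports phosphorylation of biotinylated GST-cJun 1-79 at Ser73 with 10 µM ATP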); conditions: JNK3 lysate, c-Jun phosphorylation; series mostly up to 57.1 µM
# Summary of the method: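 qHTS titrations with 15 min compound pre-incubation before adding ATP (10 uM final). Read-out: AlphaScreen of Ser73-phosphorylated biotin-GST-cJun using HepG2 lysate JNK3 activated by IL-1β and TNFα.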
# [8] = molecular target: 3',5'-cyclic-AMP phosphodiesterase 4B (Homo sapiens) (UniProt Q07343); assay: qHTS Assay for Inhibitors of PDE-IV (AID 607; active = well fitted activation curve with a large enough effect in the main read-out, with a control signal flat, not every such curve was filed as active); conditions: HEK293 ACTOne CNG channel cells, membrane potential fluorescence; series mostly up to 22.9 µM
# Summary of the method: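 HEK293 ACTOne cells with CNG channel (1000/well), endogenous PDE4; membrane potential dye, compounds up to 22.9 uM final. Fluorescence Ex 535/Em 590; RO 20-1724 (100 uM final) as reference.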
# [9] = molecular target: Cytochrome P450 2C9 (Homo sapiens) (UniProt P11712); assay: qHTS Assay for Inhibitors and Substrates of Cytochrome P450 2C9 (AID 883); conditions: recombinant CYP2C9, luciferin-H luminescence, 60 min; series mostly up to 57.1 µM; also: nearly all actives have a fitted effect of over 60% in size; also: potency is read from the fitted curve at half-maximal effect
# Summary of the method: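 Turnover of Luciferin-H (100uM, KM) by 10nM human CYP2C9 was measured over 60 min at 37C with NADPH regeneration; inhibitors and some substrates reduce luminescence. Data normalized to sulphaphenazole 57uM.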
# [10] = molecular target: Cytochrome P450 3A4 (Homo sapiens) (UniProt P08684); assay: qHTS Assay for Activators of Cytochrome P450 3A4 (AID 885); conditions: recombinant CYP3A4, Luciferin-PPXE luminescence, 60 min; series mostly up to 57.1 µM; also: nearly all actives have a fitted effect of over 65% in size
# Summary of the method: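 Human CYP3A4 dealkylates Luciferin-PPXE to luciferin, which luciferase detection converts to light. Substrate was at its KM (25uM), buffer 200mM KPO4, reaction 60 min at RT.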
# [11] = molecular target: Cytochrome P450 2C19 (Homo sapiens) (UniProt P33261); assay: qHTS Assay for Inhibitors and Substrates of Cytochrome P450 2C19 (AID 899); conditions: recombinant CYP2C19, luciferin-H EGE luminescence; series mostly up to 57.1 µM; also: nearly all actives have a fitted effect of over 60% in size; also: potency is read from the fitted curve at half-maximal effect
# Summary of the method: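 Reactions contain 5nM enzyme, 10uM Luciferin-H EGE (KM) and 50mM KPO4; compound preincubates 10 min at 37C, NADPH regeneration starts turnover for 60 min. Luminescence after detection reagent gives activity.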
# [12] = molecular target: DNA dC->dU-editing enzyme APOBEC-3G (Homo sapiens) (UniProt Q9HC16); assay: qHTS for inhibitors of Vif-A3G interactions: Validation (AID 588379); conditions: Vif-A3G protein interaction assay; series mostly up to 46.1 µM
# Summary of the method: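 Yellow fluorescence (Ex 488, Em 500-530) of Vif-coexpressing HeLa A3G-eYFP cells, scanned by Acumen cytometer, reports blocked A3G degradation. Cells plated at 700/well overnight at 37 deg C before compound addition, then a further overnight compound incubation at 37 deg C.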
# [13] = tested on: Zika virus NS2B-NS3 protease; assay: Primary screen GU AMC qHTS for Zika virus inhibitors (AID 1347154); conditions: Zika NS2B-NS3 unlinked protease, AMC fluorogenic substrate; series mostly up to 54.1 µM; also: nearly all actives have a fitted effect of over 70% in size
# Summary of the method: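 Fluorogenic AMC-substrate cleavage by noncovalent NS2B-NS3 protease complex (25 nM, pH 8.0 Tris buffer with Tween 20) followed for 15 minutes at room temperature (~20% conversion). Percent inhibition from ex340/em450 signal change, fitted by 4-parameter Hill equation.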
# [14] = Primary qHTS for small molecule stabilizers of the endoplasmic reticulum resident proteome: Secreted ER Calcium Modulated Protein (SERCaMP) assay (AID 1508630); conditions: SH-SY5Y GLuc-SERCaMP (Gaussia luciferase released on ER calcium loss) secretion, thapsigargin, luminescence; series mostly up to 38.4 µM; also: potency is read from the fitted curve at half-maximal effect
# Summary of the method: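 The SH-SY5Y reporter protocol was run at 3 concentrations up to 38.3 uM (primary) or 11 concentrations (follow-up): 16 h compound, 100 nM thapsigargin for 4 h, then extracellular luciferase luminescence.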
# [15] = molecular target: Rap guanine nucleotide exchange factor 3 (Homo sapiens) (UniProt O95398); assay: Confirmatory qHTS for agonist of cAMP-regulated guanine nucleotide exchange factor 3 (EPAC1) (AID 1645881); conditions: EPAC1 Rap1B BODIPY-GDP exchange fluorescence, 100% = cAMP control response; series mostly up to 154 µM;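 also: EPAC1 catalysed release of BODIPY-GDP from Rap1B seen as fluorescence loss; nearly all actives have a fitted effect of over 75% in size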
# [16] = molecular target: Cytochrome P450 3A4 (Homo sapiens) (UniProt P08684); assay: qHTS Assay for Inhibitors and Substrates of Cytochrome P450 3A4 (AID 884); conditions: recombinant CYP3A4, Luciferin-PPXE luminescence; series mostly up to 57.1 µM; also: nearly all actives have a fitted effect of over 50% in size; also: potency is read from the fitted curve at half-maximal effect
# Summary of the method: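 Luminescent readout of luciferin produced by CYP3A4 (20 nM) dealkylation of Luciferin-PPXE, 25 uM (its KM). NADPH-driven reaction ran 60 min at RT after 10 min compound preincubation; data scaled to 57 uM ketoconazole as 100% inhibition.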
# [17] = molecular target: Cytochrome P450 2D6 (Homo sapiens) (UniProt P10635); assay: qHTS Assay for Inhibitors and Substrates of Cytochrome P450 2D6 (AID 891); conditions: recombinant CYP2D6, luciferin-ME EGE luminescence; series mostly up to 57.1 µM; also: nearly all actives have a fitted effect of over 60% in size; also: potency is read from the fitted curve at half-maximal effect;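 as to activity change, negative = inhibition: luciferin methyl ether substrate demethylated by CYP2D6 with NADPH regeneration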
# Summary of the method: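 Luminescent read-out of luciferin formed by 5 nM human CYP2D6 demethylating 30 uM Luciferin-ME EGE (Km level) over 60 min at room temperature after NADPH regeneration addition. Data normalized to full inhibition by 1.43 uM quinidine.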
# [18] = molecular target: Guanine nucleotide-binding protein G(i) subunit alpha-1 (Homo sapiens) (UniProt P63096); assay: qHTS Assay for Inhibitors of RGS12 GoLoco Motif Activity (Green Fluorophore) (AID 879); conditions: Galphai1/FITC-RGS12 GoLoco peptide, fluorescence polarization; series mostly up to 57.1 µM;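 also: negative values mean loss of peptide binding seen as reduced polarization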
# Summary of the method: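 A drop in FITC polarization marked displacement of the FITC-tagged RGS12 GoLoco peptide (10 nM) from Gαi1 (50 nM). Compounds were incubated 10 min at room temperature in Tris pH 7.5 buffer containing 150 mM NaCl, 0.1 mM GDP and 0.05% NP40; unlabeled peptide titration served as control.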
# [19] = molecular target: Ubiquitin carboxyl-terminal hydrolase 1 (Homo sapiens) (UniProt O94782); assay: Inhibitors of USP1/UAF1: Pilot qHTS (AID 504865); conditions: purified USP1/UAF1, Ub-rhodamine cleavage fluorescence; series mostly up to 114 µM;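 also: rhodamine fluorescence freed from ubiquitin-rhodamine substrate followed over time; top concentration of the series differs between compounds; nearly all actives have a fitted effect of over 35% in size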
# Summary of the method: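 Deubiquitinase activity followed as kinetic rhodamine fluorescence release from 150 nM Ub-Rho. 1 nM USP1/UAF1 with compound, after 15 min room-temperature preincubation, in HEPES pH 7.8 buffer containing TCEP, EDTA, BSA and Tween-20.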
# Sequence of Cytochrome P450 2C19 (Homo sapiens) (P33261 whole entry, looked up): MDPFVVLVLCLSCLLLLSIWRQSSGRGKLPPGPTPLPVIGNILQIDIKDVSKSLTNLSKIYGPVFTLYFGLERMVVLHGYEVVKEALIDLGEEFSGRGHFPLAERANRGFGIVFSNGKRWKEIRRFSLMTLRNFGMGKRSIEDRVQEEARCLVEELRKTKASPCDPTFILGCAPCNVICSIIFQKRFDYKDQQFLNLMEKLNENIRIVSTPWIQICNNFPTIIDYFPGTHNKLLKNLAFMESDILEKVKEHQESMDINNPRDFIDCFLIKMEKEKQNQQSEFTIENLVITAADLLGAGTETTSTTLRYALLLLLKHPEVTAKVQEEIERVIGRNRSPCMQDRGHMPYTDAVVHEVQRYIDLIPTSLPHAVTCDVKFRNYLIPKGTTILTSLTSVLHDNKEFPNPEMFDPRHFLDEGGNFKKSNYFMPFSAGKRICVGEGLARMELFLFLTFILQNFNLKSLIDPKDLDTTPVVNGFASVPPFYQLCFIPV
# Sequence of Cytochrome P450 3A4 (Homo sapiens) (P08684 whole entry, looked up): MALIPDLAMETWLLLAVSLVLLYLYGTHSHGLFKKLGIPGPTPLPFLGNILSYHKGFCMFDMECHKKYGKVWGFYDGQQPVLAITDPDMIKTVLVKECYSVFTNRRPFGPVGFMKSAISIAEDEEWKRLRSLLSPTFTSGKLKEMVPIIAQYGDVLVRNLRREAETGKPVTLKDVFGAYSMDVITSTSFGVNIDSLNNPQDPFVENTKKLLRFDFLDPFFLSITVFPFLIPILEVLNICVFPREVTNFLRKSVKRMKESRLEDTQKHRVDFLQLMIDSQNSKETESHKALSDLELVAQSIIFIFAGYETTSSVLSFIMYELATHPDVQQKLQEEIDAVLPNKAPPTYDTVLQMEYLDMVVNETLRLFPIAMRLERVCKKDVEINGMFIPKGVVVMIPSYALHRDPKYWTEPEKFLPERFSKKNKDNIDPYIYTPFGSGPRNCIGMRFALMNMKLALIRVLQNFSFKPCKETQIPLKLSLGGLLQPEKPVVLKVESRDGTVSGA
# Sequence of Cytochrome P450 1A2 (Homo sapiens) (P05177 whole entry, looked up): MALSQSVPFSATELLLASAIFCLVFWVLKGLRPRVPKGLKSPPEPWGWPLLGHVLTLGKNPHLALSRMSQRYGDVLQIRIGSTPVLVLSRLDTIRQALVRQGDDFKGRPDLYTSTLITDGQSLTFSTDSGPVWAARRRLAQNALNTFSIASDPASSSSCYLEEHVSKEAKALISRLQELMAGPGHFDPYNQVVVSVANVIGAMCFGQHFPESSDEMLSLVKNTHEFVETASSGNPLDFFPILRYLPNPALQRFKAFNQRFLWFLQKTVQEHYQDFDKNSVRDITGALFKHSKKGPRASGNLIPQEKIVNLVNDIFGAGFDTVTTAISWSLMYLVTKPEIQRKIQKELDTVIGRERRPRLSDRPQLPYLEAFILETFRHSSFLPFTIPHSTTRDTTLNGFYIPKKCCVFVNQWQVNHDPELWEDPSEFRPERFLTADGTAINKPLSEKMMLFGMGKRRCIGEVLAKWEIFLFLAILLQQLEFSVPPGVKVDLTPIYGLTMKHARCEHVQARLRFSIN
# Sequence of Rap guanine nucleotide exchange factor 3 (Homo sapiens) (O95398 whole entry, looked up): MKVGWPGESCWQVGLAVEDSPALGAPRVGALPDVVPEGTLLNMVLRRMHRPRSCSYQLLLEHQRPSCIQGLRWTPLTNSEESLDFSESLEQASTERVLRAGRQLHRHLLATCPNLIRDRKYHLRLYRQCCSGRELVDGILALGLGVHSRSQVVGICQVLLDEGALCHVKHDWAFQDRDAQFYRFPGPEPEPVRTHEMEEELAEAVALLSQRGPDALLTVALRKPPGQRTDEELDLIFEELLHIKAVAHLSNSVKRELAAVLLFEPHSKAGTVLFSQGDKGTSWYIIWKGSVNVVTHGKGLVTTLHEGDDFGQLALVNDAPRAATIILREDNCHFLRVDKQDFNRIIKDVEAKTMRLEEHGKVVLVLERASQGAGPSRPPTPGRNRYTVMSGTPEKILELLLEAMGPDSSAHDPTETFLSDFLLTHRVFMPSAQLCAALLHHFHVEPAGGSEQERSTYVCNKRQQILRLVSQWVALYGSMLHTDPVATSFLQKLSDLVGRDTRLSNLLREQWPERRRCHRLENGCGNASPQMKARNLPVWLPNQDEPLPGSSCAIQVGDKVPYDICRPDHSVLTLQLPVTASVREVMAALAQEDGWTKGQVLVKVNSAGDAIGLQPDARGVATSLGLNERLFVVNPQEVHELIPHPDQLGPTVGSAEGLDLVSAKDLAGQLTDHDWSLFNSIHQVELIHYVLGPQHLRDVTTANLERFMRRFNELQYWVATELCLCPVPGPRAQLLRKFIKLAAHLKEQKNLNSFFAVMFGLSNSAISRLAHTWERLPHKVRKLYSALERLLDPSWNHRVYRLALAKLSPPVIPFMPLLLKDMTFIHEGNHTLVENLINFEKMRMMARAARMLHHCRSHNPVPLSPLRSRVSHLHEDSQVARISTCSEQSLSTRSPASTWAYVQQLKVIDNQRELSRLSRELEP
# Sequence of Glucocorticoid receptor (Homo sapiens) (P04150 whole entry, looked up, the tested form may be a part): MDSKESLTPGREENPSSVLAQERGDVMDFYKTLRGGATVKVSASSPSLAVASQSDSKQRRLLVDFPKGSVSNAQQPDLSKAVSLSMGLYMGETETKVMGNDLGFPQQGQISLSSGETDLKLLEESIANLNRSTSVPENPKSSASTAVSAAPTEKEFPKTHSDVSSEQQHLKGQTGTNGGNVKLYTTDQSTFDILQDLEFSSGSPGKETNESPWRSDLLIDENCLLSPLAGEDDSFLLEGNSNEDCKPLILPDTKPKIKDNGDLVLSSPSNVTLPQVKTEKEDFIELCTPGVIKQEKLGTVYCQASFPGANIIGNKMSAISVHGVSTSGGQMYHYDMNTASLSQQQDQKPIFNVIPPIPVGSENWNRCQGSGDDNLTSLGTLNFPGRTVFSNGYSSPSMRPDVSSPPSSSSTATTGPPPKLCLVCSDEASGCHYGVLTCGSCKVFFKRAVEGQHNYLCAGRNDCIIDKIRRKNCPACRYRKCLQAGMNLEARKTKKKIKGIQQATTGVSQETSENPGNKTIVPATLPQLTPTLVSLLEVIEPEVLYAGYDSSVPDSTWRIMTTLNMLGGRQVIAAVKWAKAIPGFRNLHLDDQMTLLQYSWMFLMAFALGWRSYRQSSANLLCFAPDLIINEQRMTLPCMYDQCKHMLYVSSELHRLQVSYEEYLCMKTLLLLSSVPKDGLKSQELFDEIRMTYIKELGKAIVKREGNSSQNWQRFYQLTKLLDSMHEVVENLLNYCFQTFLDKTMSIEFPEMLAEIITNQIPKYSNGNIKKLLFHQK
# Sequence of Cytochrome P450 2C9 (Homo sapiens) (P11712 whole entry, looked up): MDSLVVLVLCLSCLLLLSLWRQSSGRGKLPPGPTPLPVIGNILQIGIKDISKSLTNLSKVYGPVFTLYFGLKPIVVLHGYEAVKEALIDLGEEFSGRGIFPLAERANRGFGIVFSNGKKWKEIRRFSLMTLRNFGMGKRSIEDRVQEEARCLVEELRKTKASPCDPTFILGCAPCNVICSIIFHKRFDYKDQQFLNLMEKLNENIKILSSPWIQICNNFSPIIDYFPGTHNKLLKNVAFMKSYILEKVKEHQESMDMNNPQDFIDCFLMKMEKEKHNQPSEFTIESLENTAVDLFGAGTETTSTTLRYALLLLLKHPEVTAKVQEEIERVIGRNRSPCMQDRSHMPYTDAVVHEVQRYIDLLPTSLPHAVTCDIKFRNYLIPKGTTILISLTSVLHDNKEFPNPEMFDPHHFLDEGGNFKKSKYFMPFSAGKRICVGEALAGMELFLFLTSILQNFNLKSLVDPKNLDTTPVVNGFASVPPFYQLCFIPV
# Sequence of Guanine nucleotide-binding protein G(i) subunit alpha-1 (Homo sapiens) (P63096 whole entry, looked up): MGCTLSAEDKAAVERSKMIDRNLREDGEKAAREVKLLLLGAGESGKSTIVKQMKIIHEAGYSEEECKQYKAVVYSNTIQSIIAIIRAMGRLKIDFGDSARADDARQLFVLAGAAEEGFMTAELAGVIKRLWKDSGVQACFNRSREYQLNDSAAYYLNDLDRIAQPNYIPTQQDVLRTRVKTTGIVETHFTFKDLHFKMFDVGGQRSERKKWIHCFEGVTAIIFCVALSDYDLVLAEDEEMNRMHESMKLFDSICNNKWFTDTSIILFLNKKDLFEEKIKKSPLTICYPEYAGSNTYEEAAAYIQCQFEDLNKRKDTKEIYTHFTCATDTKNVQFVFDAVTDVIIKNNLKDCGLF
# Sequence of 3',5'-cyclic-AMP phosphodiesterase 4B (Homo sapiens) (Q07343 whole entry, looked up): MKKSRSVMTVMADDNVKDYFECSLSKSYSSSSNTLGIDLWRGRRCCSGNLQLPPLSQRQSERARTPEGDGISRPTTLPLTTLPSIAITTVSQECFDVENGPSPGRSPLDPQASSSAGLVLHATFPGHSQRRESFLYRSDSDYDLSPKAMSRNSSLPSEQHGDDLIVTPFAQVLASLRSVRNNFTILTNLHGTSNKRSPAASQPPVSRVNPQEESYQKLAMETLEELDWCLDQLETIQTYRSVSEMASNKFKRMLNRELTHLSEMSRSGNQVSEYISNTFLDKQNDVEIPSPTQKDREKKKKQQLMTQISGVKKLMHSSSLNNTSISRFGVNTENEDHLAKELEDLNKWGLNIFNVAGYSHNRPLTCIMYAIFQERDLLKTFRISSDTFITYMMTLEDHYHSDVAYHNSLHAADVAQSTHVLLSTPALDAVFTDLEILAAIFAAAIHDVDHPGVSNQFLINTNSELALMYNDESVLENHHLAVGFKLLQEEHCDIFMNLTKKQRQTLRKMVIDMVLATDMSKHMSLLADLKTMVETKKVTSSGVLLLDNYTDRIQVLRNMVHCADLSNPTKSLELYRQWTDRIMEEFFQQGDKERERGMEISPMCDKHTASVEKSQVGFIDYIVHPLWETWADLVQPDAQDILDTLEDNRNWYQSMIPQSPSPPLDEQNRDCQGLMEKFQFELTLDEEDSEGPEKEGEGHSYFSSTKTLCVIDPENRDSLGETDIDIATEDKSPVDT
smiles,measurement,setting,value
CC(C)[C@@H]1[C@H]2CC[C@H](C2)[C@H]1N,"activity change, negative = inhibition",[1],17.6% (inactive)
same,Potency,[2],inactive and 31.6 µM (active)
same,"activity change, negative = inhibition",[3],2.88% (inactive)
same,"activity, negative = inhibition",[4],4.64% (inactive)
same,Potency,[5],> 46 µM (inactive)
same,Potency,[6],> 46 µM (inactive)
same,Potency,[7],inactive
same,Potency,[8],inactive
same,Potency,[9],inactive
same,Potency,[10],inactive
same,Potency,[11],inactive
same,Potency,[12],inactive
same,Potency,[13],inactive
same,Potency,[14],1 µM (active)
CCN(CC)CC1CCN(c2ncc3ncnc(Nc4ccc(F)c(Cl)c4)c3n2)CC1,Potency,[13],inactive
same,Potency,[14],inactive
c1ccc(-c2[nH]ncc2-c2ccnc3ccccc23)nc1,Potency,[13],inactive
same,Potency,[14],inactive
CC(C)[C@H](CO)Nc1nc(Nc2cc(N)cc(Cl)c2)c2ncn(C(C)C)c2n1,Potency,[2],0.501 µM (active)
same,Potency,[5],> 46 µM (inactive)
same,Potency,[6],> 46 µM (inactive)
same,Potency,[7],inactive
same,Potency,[12],inactive
same,Potency,[13],inactive
same,Potency,[14],inactive
same,outcome,[15],inactive
COc1cc(/C=C(\C#N)C(N)=O)cc(CSc2nc3ccccc3s2)c1O,Potency,[2],1.26 µM (active)
same,Potency,[6],> 46 µM (inactive)
same,Potency,[8],inactive
same,Potency,[16],3.98 µM (active)
same,Potency,[10],inactive
same,Potency,[17],0.0251 µM (active)
same,Potency,[11],3.16 µM (active)
same,Potency,[12],inactive
same,Potency,[13],inactive
same,Potency,[14],inactive
CCOC(=O)C1=C(C)NC(C)=C(C(=O)OC)[C@H]1c1cccc([N+](=O)[O-])c1,"activity change, negative = inhibition",[1],-24.5% (inactive)
same,Potency,[2],15.8 µM (active)
same,"activity change, negative = inhibition",[3],-17% (inactive)
same,"activity, negative = inhibition",[4],17.9% (inactive)
same,outcome,[18],inactive
same,Potency,[9],1.58 µM (active) and 158 nM (active)
same,Potency,[11],1.26 µM (active) and 251 nM (active)
same,Potency,[12],inactive
same,Potency,[13],inactive
same,Potency,[14],inactive
same,outcome,[15],inactive
CCCCC/C=C\C/C=C\C/C=C\C/C=C\CCCC(=O)O,Potency,[10],inactive
same,"activity change, negative = inhibition",[13],3.96% [at 6.83 µM] (inactive)
same,"activity change, negative = inhibition",[14],40.9% [at 3.88 µM] (inactive)
same,outcome,[15],inactive
CC[C@H](C)N(C)C(=O)c1cc2ccccc2c(-c2ccccc2Cl)n1,"activity change, negative = inhibition",[1],-18% (inactive)
same,Potency,[2],inactive
same,"activity change, negative = inhibition",[3],-2.88% (inactive)
same,"activity, negative = inhibition",[4],8.11% (inactive)
same,Potency,[7],inactive
same,outcome,[18],inactive
same,Potency,[10],inactive
same,Potency,[17],inactive
same,Potency,[11],inactive
same,Potency,[12],inactive
same,Potency,[13],inactive
same,Potency,[14],inactive
same,outcome,[15],inactive
c1ccc(-c2n[nH]c3c2oc2ccccc23)cc1,Potency,[13],inactive
same,Potency,[14],inactive
CC(C)=CCC/C(C)=C/CC/C(C)=C/CO,Potency,[16],inactive
same,Potency,[10],inactive
same,Potency,[19],inactive
same,Potency,[12],inactive
same,Potency,[13],inactive
same,Potency,[14],inactive
same,outcome,[15],inactive
O=C1CCc2c(ccc3ccccc23)O1,Potency,[5],> 46 µM (inactive)
same,Potency,[6],> 46 µM (inactive)
same,Potency,[7],inactive
same,Potency,[8],inactive
same,Potency,[19],inactive
same,Potency,[12],inactive
same,Potency,[13],inactive
same,Potency,[14],inactive
CCn1ccnc1C[C@@H]1COc2ccccc2O1,"activity change, negative = inhibition",[1],-10% (inactive)
same,Potency,[2],15.8 µM (active)
same,"activity change, negative = inhibition",[3],-4.02% (inactive)
same,"activity, negative = inhibition",[4],-3.71% (inactive)
same,Potency,[5],> 46 µM (inactive)
same,Potency,[6],> 46 µM (inactive)
same,Potency,[7],inactive
same,Potency,[8],inactive
same,outcome,[18],inactive
same,Potency,[16],inactive
same,Potency,[17],1.58 µM (active)
same,Potency,[12],inactive
same,Potency,[13],inactive
same,Potency,[14],inactive
same,outcome,[15],inactive
C[C@@H]1CCN=C(N)S1,"activity change, negative = inhibition",[1],12.9% (inactive)
same,Potency,[2],inactive and 39.8 µM (active)
same,"activity change, negative = inhibition",[3],2.83% (inactive)
same,"activity, negative = inhibition",[4],9.1% (inactive)
same,Potency,[5],> 46 µM (inactive)
same,Potency,[6],> 46 µM (inactive)
same,Potency,[7],inactive
same,Potency,[8],inactive
same,outcome,[18],inactive
same,Potency,[12],inactive
same,Potency,[13],inactive
same,Potency,[14],inactive
